{
  "source": "PubChem BioAssay (NCI)",
  "note": "The panel holds about 83,000 compounds, 20% with a hit somewhere; the sample as a whole holds those more often.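 Treatment: one concentration, 48 hours, 96-well format. Scoring: percent growth, with anything below 10 considered active.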 Values without a mark were called inactive. The source made the active and inactive calls.",
  "data": [
    {"system": "OVCAR-3 ovarian", "assay": "NCI-60 one-dose screen, 48 h (100 = growth as untreated, 0 = no growth, -100 = all killed)", "settings": "10 µM unless noted", "values": [
      {"smiles": "COC(=O)[C@]12CC[C@@H](C)[C@H](C)[C@@H]1C1=CC[C@@H]3[C@@]4(C)C[C@@H](OC(C)=O)[C@H](O)[C@@](C)(COC(C)=O)[C@@H]4[C@H](O)C[C@@]3(C)[C@]1(C)CC2", "growth": "-79.4% (active)"},
      {"smiles": "N#Cc1c(-c2ccco2)nc2c(c(-c3ccccc3)nn2-c2ccccc2)c1-c1ccc(O)cc1", "growth": "86%"},
      {"smiles": "CC(=O)c1c(C)[nH]c(-c2nc3ccc(N4CCN(C)CC4)cc3[nH]2)c1-c1ccc2c(c1)OCCO2", "growth": "46%"},
      {"smiles": "COc1ccc(C(=O)c2ccc(C)cc2)c(OC)c1OC", "growth": "66.7%"},
      {"smiles": "C[C@H]1OC(=O)/C=C/[C@@H](O)[C@@H](O)CCCCCCCC[C@@H]1O", "growth": "109%"},
      {"smiles": "COc1ccccc1-n1cnc(N)c1C(=O)c1cc(OC)c(OC)c(OC)c1", "growth": "-21.3% (active)"},
      {"smiles": "COc1ccc(/C=C(\\C#N)c2cc3ccccc3n2S(C)(=O)=O)cc1", "growth": "94.8%"},
      {"smiles": "Cc1cccc2c1NC(=O)[C@@]21[C@H](C(=O)c2ccccc2)[C@]2(C(=O)Nc3ccccc32)[C@H]2CCCN21", "growth": "2.54% [100 µM] (active)"},
      {"smiles": "N=c1ccc2nc3c(cc(N)c4ccccc43)oc-2c1", "growth": "-90.1% (active)"},
      {"smiles": "COc1cccc(-c2nn(-c3ccccc3)cc2-c2ccnc(NCCCNS(=O)(=O)c3ccc(Br)cc3)c2)c1", "growth": "58.8%"},
      {"smiles": "Cc1ccc(-c2nn(Cc3cn(-c4cc(C)nc5ccccc45)nn3)c3ncnc(N)c23)cc1", "growth": "53.1%"},
      {"smiles": "COc1ccc2c(c1)c1nc3cc(C)c(C)cc3nc1n2CCN(C)C", "growth": "27.1%"}
    ]}
  ]
}
